Only some compounds are listed: those with a hit (about 2.1% of all), similar ones and a draw of the others.
Abeta yeast res – qHTS for compounds that reverse cellular toxicity of Amyloid beta (A-beta) peptide in yeast: Primary Screen; yeast expressing A-beta42, growth rescue, OD600, 48 h; response scale: 0% DMSO, 100% iron-clioquinol control; Potency, µM (series often up to 46.1 µM), hits mostly activators; actives 0.063% (n = 410,000); also: nearly all actives have a fitted effect of over 55% in size
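Growth rescue measured by 600 nm absorbance after 48 h yeast culture at 30 C with compound. Values normalized between DMSO and an equimolar ferric chloride plus clioquinol control.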
FUS suppressor – qHTS for Suppressors of FUS Proteinopathy: Primary screen using FUS-linked yeast assay; S. cerevisiae FUS-expressing, growth rescue, OD600, 24 h; Potency, µM (highest dose often 76.6 µM), most hits filed as activators; actives 0.24% (n = 390,000); AID 1347120, 2019;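 also: plate controls were DMSO vehicle for no effect and reference control for full effect; nearly all actives have a fitted effect of over 55% in size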
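Yeast expressing FUS under galactose induction, OD 0.005 in 2% galactose medium; compounds in a dilution series, 24 h at 30C. Growth rescue by absorbance at 600 nm; CP55940 positive control, DMSO negative.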
TDP-43 yeast inh – qHTS of TDP-43 Inhibitors | TDP-43 expressing yeast growth rescue, BacTiter-Glo, 24 h | Potency, µM (series often up to 46.1 µM), for inactives: top-dose growth rescue (activation), usual class: activators | actives 1.8% (n = 410,000) | AID 652104, 2013; also: % of control where 0% means no effect; nearly all actives have a fitted effect of over 50% in size
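Galactose-induced TDP-43 yeast, OD600=0.02, compound pinned; 24 hr, 30 deg C; BacTiter-Glo luminescence for growth. Inhibitors of TDP-43 toxicity read as activators.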
aSyn yeast inh – qHTS of alpha-syn Inhibitors; Potency, µM (top dose mostly 46.1 µM), inactives show at the highest dose growth rescue (activation), actives largely listed as activators; actives 0.14% (n = 370,000); Yeast expressing alpha-synuclein, growth rescue, BacTiter-Glo, 24 h; also: % of control where 0% means no effect; nearly all actives have a fitted effect of over 65% in size
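Rescue of yeast growth: cells expressing toxic alpha-synuclein, induced in galactose at OD600 0.02, incubated with compound 24 h at 30 C. ATP luminescence quantified growth; inhibitors of toxicity appear as activators.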
Numbers without * were called inactive. Calls follow the shape of the dose curve; as a rule, active = well fitted curve in the direction sought with a large enough effect; inconclusive = small, poorly fitted or top-dose-only effect, or another doubt; inactive = no such curve, though single readings can be large; an effect the other way counts as inactive or inconclusive. Potency is read from the fitted curve at half-maximal effect.

COc1cc(NC(=O)c2ccc3c(c2)OCCO3)ccc1NC(=O)c1cccs1 was read as Abeta yeast res inactive, FUS suppressor inactive, TDP-43 yeast inh 13µM* and aSyn yeast inh -13%.
Screening COc1ccc(S(=O)(=O)n2oc(=O)cc2-c2ccccc2)cc1 returned Abeta yeast res inactive, FUS suppressor inactive, TDP-43 yeast inh inconclusive and aSyn yeast inh 10%.
For Cc1c(C(=O)NCc2cccnc2)oc2ccc(S(=O)(=O)N3CCC4(CC3)OCCO4)cc12 the results were Abeta yeast res inactive, FUS suppressor inactive, TDP-43 yeast inh 0% and aSyn yeast inh inconclusive.
Screening O=C(CSc1nc(=O)n2ccccc2n1)N1CCC(Cc2ccccc2)CC1 returned Abeta yeast res inactive, FUS suppressor inactive, TDP-43 yeast inh 20µM* and aSyn yeast inh 4%.
`COC(=O)c1ccc(Cn2ccc3ccc(-c4ccc5ccn(C(=O)c6ccccc6C)c5c4)cc32)cc1` gave FUS suppressor inactive.
For Cc1ccc(C)c(NC(=S)NCCc2ccc(F)cc2)c1 the results were Abeta yeast res inconclusive, FUS suppressor inactive, TDP-43 yeast inh inconclusive and aSyn yeast inh 2%.
Screening CCOc1ccc(-n2c(SCC(=O)Nc3cccc4ccccc34)nnc2-c2ccncc2)cc1 returned FUS suppressor inactive.
`O=C1C(Cc2ccccc2)Nc2ncnc(N3CCN(c4ccccc4)CC3)c2N1Cc1ccccc1` (stereo not given) gave Abeta yeast res inactive, FUS suppressor inactive, TDP-43 yeast inh -1% and aSyn yeast inh 6%.
CCN1C(=O)/C(=C\c2nc3ccccc3c(=O)n2CC)c2ccccc21 was read as Abeta yeast res inactive, FUS suppressor inactive, TDP-43 yeast inh 13µM* and aSyn yeast inh 6%.
`O=C(CSc1ccc(-c2ccccn2)nn1)NCc1ccc(F)cc1` gave Abeta yeast res inactive, FUS suppressor inconclusive, TDP-43 yeast inh 16µM* and aSyn yeast inh -16%.
For Cc1cc(C(=O)Nc2ccc(Nc3ccccc3)cc2)ccc1[N+](=O)[O-] the results were Abeta yeast res inactive, FUS suppressor inactive, TDP-43 yeast inh 13µM* and aSyn yeast inh 13%.
`COc1ccc(CCNC(=O)c2ccc3c(c2)N(Cc2cccc(C)c2)C(=O)c2ccccc2S3(=O)=O)cc1OC` gave Abeta yeast res inactive, FUS suppressor inconclusive and TDP-43 yeast inh -1%.
For C/C(=N\Nc1cc(C)nc(-c2ccccc2O)n1)c1ccccc1 the results were Abeta yeast res inactive, FUS suppressor inactive, TDP-43 yeast inh 10µM* and aSyn yeast inh -14%.
Screening Cc1cc(C)nc(N2CCN(C(=O)CSc3nc4ccccc4nc3N3CC(C)OC(C)C3)CC2)n1 (stereo not given) returned FUS suppressor inactive.
For COc1ccc(C2C(C(=O)Nc3ccc(F)cc3)CCC(=O)N2c2ccc(OC)cc2)cc1 (stereo not given) the results were FUS suppressor inactive.
For COc1ccc(/C=C/c2nc(C#N)c(N3CCCCCC3)o2)cc1OC the results were Abeta yeast res inactive, FUS suppressor inactive and TDP-43 yeast inh 18µM*.
For c1ccc(-c2cc3nc(NCc4ccc5c(c4)OCO5)ccn3n2)cc1 the results were Abeta yeast res inconclusive, FUS suppressor inconclusive, TDP-43 yeast inh 14µM* and aSyn yeast inh 14%.
Screening Cc1ccc(NCc2ccc([N+](=O)[O-])s2)cc1 returned Abeta yeast res inactive, FUS suppressor inactive, TDP-43 yeast inh 11µM* and aSyn yeast inh 17%.
`CC(C)N(Cc1nc(-c2ccc(Cl)cc2)no1)C(=O)c1ccco1` gave Abeta yeast res inactive, FUS suppressor inactive and TDP-43 yeast inh 35µM*.
Screening CC(C)(C)c1csc(NC(=O)c2cccnc2)n1 returned Abeta yeast res inactive, FUS suppressor inactive, TDP-43 yeast inh 10% and aSyn yeast inh -3%.
`C[C@@H]1CN([C@@H](C)CO)C(=O)Cc2cc(NC(=O)Nc3ccc(C(F)(F)F)cc3)ccc2O[C@@H]1CN(C)S(=O)(=O)c1ccc(Cl)cc1` gave Abeta yeast res inactive, FUS suppressor 18µM*, TDP-43 yeast inh 4% and aSyn yeast inh 2%.
`C[C@H]1[C@@H](OC(=O)NCCc2c[nH]c3ccccc23)CC[C@@]23CCCN2C(=O)CCC[C@@H]13` gave FUS suppressor inactive.

Screening results from PubChem.
